# Source: PubChem BioAssay AID598 (SRMLSC, 2007)
# Out of some 85,000 compounds screened, about 5,100 (6%) were called active. The entries come from a sample that favours actives as a whole. A number with no mark means an inactive call.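 How the source made its calls: active means viability at or below 40%; inactive means viability above 40%.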
# Test: proliferation blockers of H69AR lung cancer cells, primary screen, cell-based, human, 86K library (AID 598);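 further: multidrug resistant small cell line overexpressing MRP-1 efflux transporter; 100% = mean luminescence of untreated control wells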
# Conditions: H69AR lung tumor viability, ATP luminescence, 72 h; at 10 µM; active compounds read low
row,SMILES,viability
1,CCn1nnnc1SCC(=O)c1ccc(C)cc1C,101%
2,O=S(=O)(NC1CCCCC1)c1ccc(F)c2ccccc12,86.6%
3,CCOC(=O)c1sc(NC(=O)c2ccncc2)nc1C,96.2%
4,CCOC(=O)c1ccc(COC(=O)CCc2nc(-c3ccccc3)c(-c3ccccc3)o2)cc1,71.5%
5,COc1ccc(C(=O)OCC(=O)NCC2CCCCC2)cc1S(=O)(=O)N1CCCc2ccccc21,72.3%
6,COc1ccc2nc(SCC(=O)Nc3c(C)cc(C)cc3C)[nH]c2c1,71.7%
7,O=C(CCN1C(=O)c2ccccc2C1=O)Nc1cccc(F)c1,98.2%
8,COc1ccc(C(C)=O)cc1CN1C(=O)NC2(CCCCC2C)C1=O (stereo not given),93.7%
9,O=C1CCCc2nn(-c3ccccc3)nc21,87.6%
10,CC(=O)N1CCCc2cc(S(=O)(=O)CCC(=O)N3CCN(c4ccccc4)CC3)ccc21,86.6%
11,Cc1cccc(-n2c(N)c(C(=O)N3CCN(C)CC3)sc2=S)c1,94.4%
12,O=C(O)CSCC(=O)Nc1cccc(C(F)(F)F)c1,96.6%
13,CC1CCc2sc3nc(N4CCN(CCO)CC4)n4ncnc4c3c2C1 (stereo not given),33.1% (active)
14,CCOC(=O)C1CCN(C(=O)Nc2ccc(Cl)cc2)CC1,101%
15,CN(C)c1ccnc2sc3c(=O)n(-c4ccc(Cl)cc4)cnc3c12,80.8%
16,CCC/C(O)=C1\C(=O)CC(C)(C)CC1=Nc1ccccc1OC,28.2% (active)
17,CCOC(=O)c1ccc2c(c1)nc(SCC(=O)NC(C)C)n2CC,84%
18,Cc1cccc(N2CCN(S(=O)(=O)c3ccc4[nH]c(=O)c(=O)[nH]c4c3)CC2C)c1 (stereo not given),98.9%
19,CCn1c(CC(=O)Nc2ccc(C)cc2)nnc1SCC(=O)Nc1nc(C)cs1,111%
20,COc1cc(C)c(C(C)C)cc1S(=O)(=O)n1ccnc1,101%
21,CC(=O)C1=C(C)NC(=O)NC1c1cc(Br)ccc1OCC#N (stereo not given),97.1%
22,COc1ccccc1NC(=O)CC(NCCN(C)C)C(=O)O (stereo not given),99.1%
23,CC(=O)C1=C(C)NC(C)=C(C(C)=O)C1c1cn(-c2ccccc2)nc1-c1cccs1,93.4%
24,CC1=CC(C)(C)Nc2ccc(OC(=O)C(Cc3ccccc3)N3C(=O)C4CCCCC4C3=O)cc21 (stereo not given),80.3%

row,SMILES,viability
1,CCOCCCNC(=O)C(NC(=O)CNC(=O)c1ccccc1)c1ccc(C)cc1 (stereo not given),101%
2,COc1ccccc1NC(=O)c1ccc(C)s1,92.7%
3,O=C(NC(C(=O)NCCN1CCOCC1)C12CC3CC(CC(C3)C1)C2)C1CCCCC1 (stereo not given),90.9%
4,Cc1cccc(NC(=O)/C(=C\c2ccco2)NC(=O)c2ccccc2)c1,85.2%
5,COc1cc(CC(=O)NCc2cccs2)cc(OC)c1OC,106%
6,COc1ccccc1NC(=O)CSc1nnc(C)n1CC1CCCO1 (stereo not given),113%
7,CC(=O)c1cccc(NC(=O)C2CCCN2S(=O)(=O)c2cccc3nsnc23)c1 (stereo not given),88.1%
8,CCC(C)NC(=O)C1CCCN(C(=O)NC2CCCCC2)C1 (stereo not given),94.6%
9,CCOc1ccccc1NC(=O)C1CCCN(C(=O)Nc2ccccc2)C1 (stereo not given),61.5%
10,CCOC(=O)c1c(N=CN(C)C)c(C#N)c2n1CCCC2,90.8%
11,O=C(Cn1cnc2c(cnn2-c2ccc(F)cc2)c1=O)NCCc1ccccc1,99.4%
12,CCc1c(-c2ccccc2)nc(N)c(C#N)c1-c1cccs1,36% (active)
13,CCCc1nc2ccccc2c(C(=O)OCC(=O)c2ccc3c(c2)NC(=O)CO3)c1CC,43.2%
14,Cc1cccc(-n2nc3c(c2NC(=O)c2ccc(Br)o2)CSC3)c1C,59.7%
15,Cn1c(=O)c2c(nc(N3CCCCCC3)n2CC(=O)c2ccc(Br)cc2)n(C)c1=O,46.8%
16,CC(C)CC(=O)Nc1cc(C(F)(F)F)ccc1N1CCOCC1,80.6%
17,CC1(C)CCCC2=C1CC1C(=O)N(c3ccccc3)C(=O)C1C2 (stereo not given),84%
18,COC(=O)Cn1c2ccc(C)cc2c2nc(C)sc21,98.6%
19,Cc1cccc(N(CC(=O)N2CCOCC2)S(C)(=O)=O)c1,98%
20,O=C(Nc1ccc(Sc2ccc(Br)cc2)cc1)c1ccco1,54.3%
21,CSc1ncccc1C(=O)OCC(=O)N1CCOCC1,96%
22,COc1ccc(NC(=O)CC2COc3ccccc3O2)c(OC)c1 (stereo not given),105%
23,CCOc1cc(N2CCOCC2)c(OCC)cc1NC(=O)COC(=O)[C@H](Cc1c[nH]c2ccccc12)NC(C)=O,71.8%
24,Cn1c(SCC(=O)C(C)(C)C)nnc1-c1ccccn1,98.3%

row,SMILES,viability
1,Cc1cc(C(=O)OCC(=O)NCc2ccco2)c(C)n1-c1ccccc1,29.6% (active)
2,CCSc1ccccc1C(=O)NCc1ccc(OC)cc1,92.6%
3,Cc1ccc(S(=O)(=O)N2CC(=O)Nc3ccccc32)cc1C,102%
4,CC(O)CN(Cc1ccc(Cl)cc1)CC(C)O (stereo not given),100%
5,CCOc1cc(C(=O)Nc2c(C)ccc3nsnc23)cc(OCC)c1OCC,78.3%
6,COC(=O)c1cc2nc(-c3ccccc3)cc(C(F)(F)F)n2n1,90.6%
7,Cc1onc(-c2ccccc2Cl)c1C(=O)OCC(=O)c1ccccc1,97%
8,COC(=O)c1sc(NC(=O)c2ccc(OC)cc2OC)nc1C,69.8%
9,COc1ccc2[nH]c(=O)c(CN(Cc3nnnn3CCc3ccccc3)CC3CCCO3)cc2c1 (stereo not given),67.1%
10,CCOc1c(Br)cc(/C=C2\C(=O)N(CCC#N)N=C2C)cc1OC,26.2% (active)
11,CCN1CCN(c2ncnc3c2oc2nc(C)c4c(c23)CC(C)(C)OC4)CC1,81.8%
12,Cc1cc(C)n(-c2cc(Oc3ccccc3)ncn2)n1,100%
13,CCOC(=O)Cc1csc(NC(=O)Nc2ccccc2)n1,96.7%
14,O=C(Nc1nncs1)c1cccc(S(=O)(=O)N2CCCCC2)c1,94.8%
15,Cc1ccc(-c2csc(SCC(=O)Nc3cc(C)on3)n2)cc1,87.9%
16,N/C(=N\OC(=O)Nc1ccc(Cl)c(Cl)c1)c1ncc(C(F)(F)F)cc1Cl,19.4% (active)
17,CCc1cccc(C)c1N(C(=O)Cn1c(CO)nc2ccccc21)C(C)COC (stereo not given),71%
18,C=CCn1c(SCc2c(C)noc2C)nc2sc3c(c2c1=O)CCC(C)C3 (stereo not given),29.4% (active)
19,Fc1ccccc1/C=C1\CCCC2=C1Nc1ncnn1C2c1ccccc1F (stereo not given),1.53% (active)
20,Cc1ccc(C)c(N(CC(=O)NCc2ccco2)C(=O)CCC(=O)Nc2ccccn2)c1,98.1%
21,CS(=O)(=O)N(CC(=O)Nc1ccc(Cl)c(Cl)c1)C1CCCCC1,16.6% (active)
22,C=CCn1c(SCc2c(C(=O)OC)sc(N)c2C(=O)OC)nnc1-c1ccc(Cl)cc1,45.2%
23,CC(c1ccco1)N(C(=O)Nc1ccccc1)C1CCCCC1 (stereo not given),77.7%
24,CCc1ccc(NC(=O)CN2C(=O)CSC2=O)cc1,93%

row,SMILES,viability
1,C=CCN(C(=O)Cn1ncc2c1-c1cc(C)ccc1OC2)c1ccccc1,84.9%
2,Cc1ccccc1-n1nc(C)c2cc(C(=O)NC3CC3)sc21,66.4%
3,CC(C)(C)N1CC(c2nc3ccccc3n2Cc2ccc(F)cc2)CC1=O (stereo not given),79.4%
4,N#CC1=C(SCc2ccc(C#N)cc2)N=C(N)C(c2nc(-c3ccccc3)cs2)C12CCCCC2 (stereo not given),56.8%
5,CC(C)NC(=O)CSc1nnc(COc2ccccc2Cl)o1,106%
6,N#C/C(=C\c1ccccc1)c1n[nH]c(Cn2cncn2)n1,96.8%
7,Cc1cc(=O)oc2cc(OCC3CC(c4ccccc4Cl)=NO3)ccc12 (stereo not given),27.1% (active)
8,COc1cccc(-c2nnc(NC(=O)c3ccc(S(=O)(=O)N(CC(C)C)CC(C)C)cc3)o2)c1,13.2% (active)
9,Cc1csc(NC(=O)NC2(C(F)(F)F)Oc3ccccc3O2)n1,22.9% (active)
10,CCCCCCc1cc2cc(-c3nnc(-c4cccc(OC)c4)o3)c(=O)oc2cc1O,2.32% (active)
11,C=C(C)COc1ccc(-c2n[nH]c(C)c2-c2ccccc2)c(O)c1,95.5%
12,COC(=O)c1cc(Cl)c(NC(=O)c2ccco2)cc1OC,94%
13,Cc1cc(C(F)F)n2nc(C(=O)Nc3ccc(S(=O)(=O)NC45CC6CC(CC(C6)C4)C5)cc3)nc2n1,115%
14,CCOC(=O)NCc1ccc2c(c1)OCO2,113%
15,CCOC(=O)C(C)n1cnc2sc(C)c(C)c2c1=O (stereo not given),89.3%
16,COc1ccc(CN2CCCCC2C)cc1OC (stereo not given),105%
17,CCCCc1nc2ccccc2c(=O)n1NC(=O)c1c(O)c2cccc3c2n(c1=O)CC3,70.7%
18,O=C(NCCCN1CCCCC1)c1ccc2c(c1)NC(=O)C(N1CCOCC1)S2 (stereo not given),98.8%
19,Cc1cc(O)cc(O)c1C(=O)Cc1cnn(-c2ccccc2)c1,79.8%
20,CC(C)OC(=O)CN1C(=O)C(=O)c2ccccc21,13.1% (active)
21,FC(F)(F)c1cc(-c2ccco2)nc(NCc2ccc(Cl)cc2)n1,101%
22,O=C(CSc1nnc(-c2cccnc2)n1Cc1ccco1)c1ccc(Cl)cc1,95.3%
23,Nc1ccc(Nc2ccccc2)cc1,15.3% (active)
